# Screening results as filed in PubChem.
# The list is not random: actives were taken first. Their share in the collection is about 8.7%.
# ALOX12 inh = inhibitors of human 12S-lipoxygenase ALOX12; P18054; purified 12hLO, xylenol orange hydroperoxide absorbance; Potency, µM (series often up to 108 µM), for the others: at the highest dose activity change, negative = inhibition, usual class: inhibitors; 580,000 compounds, 1.1% hits; AID 1671190; further: on the % scale 0 is the no-effect control and ±100 the full control effect
#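 Purified human 12hLO (150 nM final) in 25 mM Hepes, 0.01% Triton X-100, pH 7.0 was preincubated 15 min at room temperature with compound. Then 40 uM arachidonic acid was added, 30 min. Hydroperoxide was read by Fe-XO absorbance ratio 573/405 nm.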
# G9a block = G9a (human) methyltransferase inhibition. Q96KQ7. G9a H3K9 monomethylation, AlphaScreen, 2 h. Potency, µM (series often up to 102 µM), for inactives: top-dose activity, negative = inhibition, actives largely listed as inhibitors. 350,000 compounds, 8.8% hits; further: on the % scale 0 is the no-effect control and ±100 the full control effect; nearly all actives have a fitted effect of over 75% in size
# Target sequence (Q96KQ7 913-1193 limits assumed): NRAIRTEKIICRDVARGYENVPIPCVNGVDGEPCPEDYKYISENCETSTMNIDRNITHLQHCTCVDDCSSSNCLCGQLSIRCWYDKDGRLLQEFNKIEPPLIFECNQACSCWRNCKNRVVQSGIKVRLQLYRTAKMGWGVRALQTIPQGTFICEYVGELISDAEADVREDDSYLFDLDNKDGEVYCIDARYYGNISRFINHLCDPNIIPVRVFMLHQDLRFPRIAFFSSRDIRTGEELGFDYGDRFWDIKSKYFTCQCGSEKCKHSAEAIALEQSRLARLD
#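 Compounds were preincubated with 20 nM G9a for 15 min, after which biotinylated H3K9 peptide (500 nM) and SAM (20 uM) started a 2 h room-temperature reaction. Monomethylated product was quantified by antibody-based AlphaScreen chemiluminescence.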
# BAZ2B inh = blocks human BAZ2B; AlphaScreen BAZ2B-H3K14Ac peptide displacement; Potency, µM (series often up to 114 µM), for the others: at the top dose activity change, negative = inhibition, hits mostly inhibitors; 360,000 compounds, 4.4% hits; AID 504333; further: on the % scale 0 is the no-effect control and ±100 the full control effect; nearly all actives have a fitted effect of over 60% in size
#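 BAZ2B 50 nM plus b-H3(5-23)K14Ac 50 nM, PBS pH 7.4/0.01% Tween-20, 30 min RT; compound added (max 110 uM), 30 min RT; streptavidin donor/Ni-chelate acceptor beads 10 ug/mL final, 20 min dark; AlphaScreen read.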
# Sfp PPTase inh = Sfp phosphopantetheinyl transferase inhibition | Q9F4F7 | Biochemical Sfp PPTase activity, qHTS | Potency, µM, without a hit: largest response in the series, negative = inhibition, most hits filed as inhibitors | 310,000 compounds, 3.5% hits;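 further: the enzyme is Sfp with the accession as filed and its product quenches rhodamine fluorescence; 0% = enzyme reaction without inhibitor and -100% = no enzyme wells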
#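 After 15 min at room temperature with compound, 15 nM Sfp received 5 uM rhodamine-CoA plus 12.5 uM BHQ-2-ybbR (50 mM Hepes pH 7.6, 10 mM MgCl2). Rate came from the fluorescence difference over 30 min, ex 525/em 598 nm.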
# JMJD2A Tudor inh = JMJD2A Tudor domain (human) inhibition | O75164 | AlphaScreen JMJD2A-Tudor / H3K4me3 peptide binding | Potency, µM (series often up to 114 µM), for inactives: at the highest dose activity change, negative = inhibition, usual class: inhibitors | 390,000 compounds, 4.4% hits | AID 504339; further: on the % scale 0 is the no-effect control and ±100 the full control effect; nearly all actives have a fitted effect of over 50% in size
# HP1b chromo inh = HP1-beta chromodomain-methylated histone interaction inhibition; P83916; AlphaScreen HP1-beta / biotin-H3K9me3 peptide binding; Potency, µM (top dose mostly 114 µM), inactives show at the highest dose activity change, negative = inhibition, actives largely listed as inhibitors; 390,000 compounds, 0.56% hits; AID 540317; further: nearly all actives have a fitted effect of over 70% in size
# Target sequence (P83916 whole entry, looked up): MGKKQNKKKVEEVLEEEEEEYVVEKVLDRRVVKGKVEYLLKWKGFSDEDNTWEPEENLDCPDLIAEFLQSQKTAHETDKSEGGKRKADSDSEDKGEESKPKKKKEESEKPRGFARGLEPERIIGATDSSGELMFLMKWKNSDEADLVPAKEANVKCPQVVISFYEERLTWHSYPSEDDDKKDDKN
#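 HP1-beta protein (50 nM final) preincubated 30 min at room temperature with biotinylated H3(1-18)K9me3 peptide (50 nM) in PBS pH 7.4, 0.01% Tween-20, then compound added for 30 min. AlphaScreen streptavidin donor/nickel chelate acceptor beads (10 ug/mL final), 30 min dark, luminescence read.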
# Active calls of the source: *; ? = inconclusive; nt = no result given; ! = not active in a repeat; [ ] = remark or other dose. The call rests on the fitted dose curve; in most records, active means well fitted curve in the direction sought with a large enough effect; inconclusive means small, poorly fitted or top-dose-only effect, or another doubt; inactive means no such curve, though single readings can be large; an effect the other way counts as inactive or inconclusive. Potency means the concentration at half of the fitted maximal effect.
SMILES,ALOX12 inh,G9a block,BAZ2B inh,Sfp PPTase inh,JMJD2A Tudor inh,HP1b chromo inh
CCN(CC)S(=O)(=O)c1ccc2oc(SCC(=O)NC3CC3)nc2c1,0%,13µM*,?,40µM*,-1%,-22%
Cc1ccc(Sc2ccc(Cl)nn2)cc1,-21%,nt,nt,nt,nt,nt
Cc1oncc1C(=O)NC(C)C,0%,45µM*,4%,25%,6%,38%
COC(=O)[C@]1(C)N[C@H](c2ccc(-c3ccc(Cl)c(Cl)c3)c(OC)c2)[C@@H]2C(=O)N(C)C(=O)[C@@H]21,?,?,-10%,nt,89µM*,-4%
Cc1ccc(NC(=O)c2cnc3ccccc3n2)nc1,25%,nt,nt,nt,nt,nt
CCOC(=O)c1cc(-c2ccccc2)n(-c2cccc(C(=O)NC(C)(C)C)c2)c1C,-7%,?,-31%,nt,-31%,28%
CC(=O)C1=C(C)NC(SCC(=O)c2ccc(F)cc2)=C(C#N)C1c1ccco1 (stereo unspecified),-20%,?,-5%,?,-24%,35%
COc1cc(OC)cc(C(=O)Nc2ccc3nc4c(c(Nc5ccc(OC)c(OC)c5)c3c2)CCCC4)c1,?,18µM*,10µM*,nt,?,?
CCOC(=O)Cn1c(S(=O)(=O)Cc2ccccc2)nc2ccccc21,?,40µM*,-1%,18%,-8%,27%
O=C(Nc1nnc(SCCN2CCOCC2)s1)C1CC(=O)N(c2ccc(F)cc2)C1 (stereo unspecified),?,45µM*,-30%,-21%,-24%,23%
Cc1cc(C(=O)C(C)OC(=O)C2=NNC(=O)CC2)c(C)n1-c1ccc(OC(F)F)cc1 (stereo unspecified),31%,-33%[59 µM],?,9%,?,-25%
Cc1ccc(S(=O)(=O)n2nc(C)c(S(=O)(=O)N3CCC(C)CC3)c2C)cc1,0%,-8%[59 µM],-23%,nt,79µM*,7%
CC(=O)N1CCc2nn(CC(=O)Nc3cccc(F)c3)c(=O)cc2C1,71%,nt,nt,nt,nt,nt
CC(=O)N1Cc2ccccc2CC1C(=O)N1CCN(c2ccccc2)CC1 (stereo unspecified),1%,-1%,-9%,6%,-10%,12%
Cc1ccc(CCNC(=O)C2CCN(S(=O)(=O)N3CCOCC3)CC2)cc1,-7%,10%,-4%,5%,28µM*,?
O=C(Nc1ccccc1F)N1CC(Oc2ccc(-c3noc(-c4ccccc4)n3)cc2)C1,1%,nt,nt,nt,nt,nt
CN(c1cccc(F)c1)S(=O)(=O)c1c(-c2ccc(F)cc2)csc1C(=O)NCc1ccco1,-5%,nt,nt,nt,nt,nt
CCOC(=O)c1sc(N=NC2=C(O)CCCC2=O)c(C(=O)OCC)c1C,?,14µM*,13µM*,-25%,25µM*,?
O=Nc1c(-c2cccc([N+](=O)[O-])c2)nc2ncccn12,-45%,nt,-14%,16µM*,nt,nt
Nc1ccccc1C(=O)/C=C/c1ccc2c(c1)OCO2,-9%,40µM*,14µM*,?,45µM*,?
Cc1nc2ccncc2nc1C,-28%,nt,nt,nt,nt,nt
CCOC(=O)c1cc(-c2ccccc2C)nn1Cc1cc(CC)no1,7.9µM*,25%[2.33 µM],98%,nt,119%,205%
CCOC(=O)CCCCC(=O)c1[nH]c(=O)[nH]c1C[n+]1ccc(C)cc1,-15%,45µM*,?,10%,-15%,23%
NC(=O)c1cc(Cl)ccc1OCC(=O)N1CCCCCC1,20%,nt,nt,nt,nt,nt
Cc1ccc(CN(c2ccc(C(=O)N3CCCCCC3)cc2)S(C)(=O)=O)cc1,6%,nt,nt,nt,nt,nt
SMILES,ALOX12 inh,G9a block,BAZ2B inh,Sfp PPTase inh,JMJD2A Tudor inh,HP1b chromo inh
Cn1cccc1/C=C1\Cc2ccccc2C1=O,0%,-8%[59 µM],-26%,11%,-10%,21%
CCCOc1ccc(C(=O)NC(=S)Nc2nc(C)c(C(=O)N(C)C)s2)cc1,?,11µM*,-34%,-1%,-34%,2%
CC(=O)N(Cc1cc2cc(C)ccc2[nH]c1=O)CC(C)C,-18%,nt,nt,nt,nt,nt
CN(C)CCCNC(=O)Cn1ccc2ccc(Br)cc21,16%,nt,nt,nt,nt,nt
Cc1ccc(CNC(=O)CSc2c3c(nc4cc(Cl)ccc24)CCCC3)o1,?,?,-11%,18µM*,?,-11%
COc1cc(C)ccc1OCCOc1c(Cl)cc(Cl)cc1Cl,0%,229%,167%,6%,96%,208%
Cc1cc(C)c(NC(=S)NC(CO)(CO)CO)c(C)c1,0%,10µM*,2%,-6%,89µM*,16%
CCCCOc1ccc(C(=O)NNC(=S)NC(=O)CC)cc1,nt,20µM*,9%,-5%,?,39%
CC(=O)Nc1ccc(SCc2ncc(-c3ccccc3)o2)cc1,-51%,50µM*,-19%,-9%,-21%,9%
Cc1ccc(S(=O)(=O)c2nc(-c3cccs3)oc2N2CCC(C)CC2)cc1,-21%,?,?,nt,?,-17%
C=CCSc1nnc(-c2cccc3ccccc23)o1,0%,nt,nt,nt,13µM*,52%
Cc1ccccc1-n1nc2c(c1NC(=O)c1cccc(F)c1)CS(=O)C2 (stereo unspecified),-12%,50µM*,9%,5%,-10%,54%
Cc1[nH]c2ccc(OCc3ccccc3)cc2c1CCN1C(=O)OC(C)(C)C1(C)O (stereo unspecified),-29%[57.4 µM],79µM*,?,-5%,?,-10%
Cc1csc(NC(=O)CSc2ccc(-c3ccccn3)nn2)n1,3%,3%,7.1µM*,14%,22µM*,13%
Cc1ccc(NC(=O)C2=Cc3sc4c(c3CS2)CCCC4)cc1C,7.1µM*,nt,nt,nt,nt,nt
CN(CC(=O)Nc1ccc(N2CCOCC2)cc1)C(=O)CCc1ccccc1Cl,-13%,25µM*,?,nt,-23%,-14%
O=C(NC1CCCC1)C1=Cc2cc(Cl)ccc2OC=C1,-21%,nt,nt,nt,nt,nt
CCCc1nnc(NC(=O)C2CC(=O)N(C3CCCC3)C2)s1 (stereo unspecified),?,22µM*,1%,-19%,-11%,-9%
Cc1c(C(=O)NN)[nH]c2ccc([N+](=O)[O-])cc12,103%,5%,35µM*,1%,-12%,28%
Cc1cc(C(=O)N2CCCCCCNC(=O)[C@@H]3C[C@@H](c4nc(-c5cccnc5)no4)C[C@@H]32)nn1C,29%,nt,nt,nt,nt,nt
CCOC(=O)c1ccccc1NC(=O)c1ccc(N2CCCCS2(=O)=O)cc1Cl,-5%,nt,nt,nt,nt,nt
O=C(CCN1C(=O)/C(=C/c2ccc3c(c2)OCO3)SC1=S)Nc1ccccc1,23%,1%[59 µM],-4%,7%,0%,21%
